Each structure is given as a SMILES string. This is part of a sample that, as a whole, favours compounds with a hit. Of some 83,000 tested, about 20% had one in any assay.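 In brief: 96-well plates, 48 h treatment, single concentration, percent growth endpoint.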 The source made the active and inactive calls.

The assay relates to OVCAR-8 ovarian. The experiment in a line: NCI-60 one-dose screen, 48 h (100 = growth as untreated, 0 = no growth, -100 = all killed). The conditions noted are these: 10 µM unless noted. The protocol: Growth inhibition of the OVCAR-8 human tumor cell line is measured as a screen for anti-cancer activity. Cells are grown in 96 well plates and exposed to the test compound for 48 hours. Compounds are tested at a single concentration, which is 10^-5 M for most compounds. The reported endpoint is percent growth (GI% or GIPRCNT), where numbers from 0 - 100% represent growth inhibition, and numbers from -100% - 0 represent cell death. For example, a value of 40 represents 60% growth inhibition. A value of 0 means no net growth occurred over the course of the experiment. A value of -40 indicates 40% of cells at the beginning of the experiment died by the end of the experiment. A value of -100 means all cells are dead at the end of the experiment.
NCI-60 Human Tumor Cell Lines Screen was performed using the standard one-dose NCI protocol, which is described in more detail at https://dtp.cancer.gov/discovery_development/nci-60/default.htm.
Compounds with GIPRCNT values below 10 were considered active. Activity score was based on GIPRCNT using the following formula: […]
Score is 0 for GIPRCNT values of 100 or above, 50 for GIPRCNT values of 0, and 100 for GIPRCNT values of -100.
As to `COc1cc(C2=N/C(=C\c3cc4ccccc4nc3Oc3ccccc3)C(=O)N2C(=N)N)cc(OC)c1OC`, the growth is 33.2% (inactive).
Regarding `O=S(=O)(O)c1ccc(N=NSc2ccc3ccccc3c2)cc1`, the growth was 108% (inactive).
The value for `COc1ccc([C@H]2[C@@H](F)C(=O)N2c2cc(OC)c(OC)c(OC)c2)cc1F` was 13.7% (inactive); that for `CCN1CCN(c2ccc(NC(=O)Nc3nc4ccc(-c5ccccc5OC)cc4s3)cc2)CC1` was -52.5% (active); that for `COc1ccc(C(=O)c2cc(OC)c(OC)c(OC)c2)cc1OC(=O)C(Cl)(Cl)Cl` was 2.55% (active).
On to `CCCS(=O)(=O)Nc1ccc(F)c(C(=O)c2c[nH]c3ncc(-c4ccc(OCCCC5CCCCN5)nc4)cc23)c1F` (stereo not given), for which the growth is 88.9% (inactive).
`COc1cc([C@H](C)c2ccc3ccccc3c2)cc(OC)c1OC`: the growth was 23.2% (inactive).
As for `CN(C)C(CNc1oc(-c2cccc3ccccc23)nc1C#N)c1ccco1` (stereo not given), the growth is 96.4% (inactive).
For `CC1(C)[C@@H](O)CC[C@]2(C)[C@H]3CC[C@@H]4[C@H]5[C@H](c6cn(-c7ccccc7)nn6)CC[C@]5(CO)CC[C@@]4(C)[C@]3(C)CC[C@@H]12`, the growth was 85.2% (inactive).
Take `C#C[C@@]1(O)[C@@H](CO)O[C@@H](n2cc(Cl)c3c(N)ccnc32)[C@@H]1O`: the growth is 26.9% (inactive).
Turning to `Nc1ccccc1NC(=O)c1ccc(CSc2nc(N3CCOCC3)c3cccn3n2)cc1`, the growth is 15.9% (inactive).
For the molecule `C[C@@H]1C(=O)[C@@H]2C[C@@H](O)[C@@H](O)C[C@]2(C)[C@H]2CC[C@@]3(C)C(=C12)CC[C@@H]3[C@@](C)(O)[C@H](O)CCC(C)(C)O`, the growth is 94.7% (inactive).
The value for `COc1ccc(-c2cc(-c3nnc(SCC(=O)Nc4ccc(C(C)=O)cc4)o3)c3ccccc3n2)cc1` was -21% (active); that for `C[C@H](Oc1cc(-c2cnn(C3CCNCC3)c2)cnc1N)c1c(Cl)ccc(F)c1Cl` was 77.7% (inactive).
The value for `C[C@H]1[C@H](C)CC[C@]2(C(=O)OCCOCCOCC[P+](c3ccccc3)(c3ccccc3)c3ccccc3)CC[C@]3(C)C(=CC[C@@H]4[C@@]5(C)CC[C@H](OC(=O)C(Cl)Cl)C(C)(C)[C@@H]5CC[C@]43C)[C@H]12` was 11% (inactive); that for `COc1ccc(C(=O)c2cc(OC)c(OC)c(OC)c2)cc1OC(=O)CCl` was 7.08% (active); that for `COc1ccc2oc(=O)cc(-c3c(C#N)c(N)n4nc(N)c(C#N)c4c3C#N)c2c1` was 111% (inactive).
The value for `O=c1[nH]c2ccccc2cc1-c1nc2ccc(Cl)cc2[nH]1` was 57.7% (inactive); that for `O=C(Nc1ccccc1)NS(=O)(=O)c1c[nH]c(=S)[nH]c1=O` was 94.9% (inactive).
As for `CCOC(=O)C(=Cc1c(-c2ccccc2)[nH]c2ccccc12)C(=O)OCC`, the growth is 39.4% (inactive).
Take `O=C(O)c1cc(N=Nc2ccc(-c3ccc(N=Nc4c(S(=O)(=O)O)cc5ccc(Nc6ccccc6)cc5c4O)cc3)cc2)ccc1O`: the growth was 107% (inactive).
With `CNCc1cccc2c1OCCOCCOCCN(CCN1CCOCC1)S(=O)(=O)c1ccc(cc1)-c1cnc(N)c(n1)C(=O)N2`, the growth is 62.2% (inactive).
On to `COc1ccc(C2CC(c3ccc(OC)cc3O)=NN2c2ccc(S(N)(=O)=O)cc2)cc1` (stereo not given), for which the growth is 43% (inactive).
Turning to `COc1cc(/C=C/C(=O)c2cccs2)ccc1OCc1ccc(Cl)nc1`, the growth is 80.2% (inactive).
On to `N#Cc1c(-c2ccc(F)cc2)nc(N=Nc2c(O)[nH]c3ccccc23)nc1N1CCOCC1`, for which the growth is 77.7% (inactive).
With `O=C(CN1N=C(c2ccc(F)cc2)CCC1=O)Nc1nccs1`, the growth was 98.6% (inactive).
The value for `CC(C)C[C@H](C(=O)O)N(C)C(=O)[C@@H]1CCCN1C(=O)[C@H](C)OC(=O)[C@H](CCC(N)=O)NC(=O)[C@@H]1CCC(=O)N1` was 103% (inactive); that for `COc1cc(/C=C/C(=O)/C=C/c2cc3ccc(Cl)cc3[nH]c2=O)ccc1O` was 6.97% (active).
Consider `CCCn1c2cc(OCc3cn(-c4ccc(Cl)cc4)nn3)ccc2c2ccnc(C)c21`, for which the growth was 49.9% (inactive).
Take `COc1cc(NCC(=O)Nc2cc(Nc3ccc(C)cc3)ncn2)c(Cl)c(OC)c1Cl`: the growth is 88.4% (inactive).
Regarding `COc1ccccc1-c1ccc2nc(NC(=O)Nc3cc(C(F)(F)F)cc(C(F)(F)F)c3)sc2c1`, the growth is 9.39% (active).
The value for `COc1cc(-c2nn(-c3ccc(Br)cc3)cc2CO)ccc1O` was 94.9% (inactive); that for `CCCn1c(N)c(C(N)=O)sc1=S` was 106% (inactive).
Take `COc1ccc(Nc2cc(NC(=O)CNc3cc(OC)c(Cl)c(OC)c3Cl)ncn2)cc1`: the growth is 78.2% (inactive).
For the molecule `CCC1=C[C@H]2CN(CCc3c([nH]c4ccccc34)[C@@](C(=O)OC)(c3cc4c(cc3OC)N(C)[C@H]3[C@@](O)(C(=O)OC)[C@H](OC(C)=O)[C@]5(CC)[C@@H]6C[C@@H]6CN6CC[C@]43[C@@H]65)C2)C1`, the growth is 8.29% (active).
As to `O=C(Nc1cc(Br)ccn1)c1cc2cc(Nc3nc(-c4ccccc4)nc4ccccc34)ccc2oc1=O`, the growth was 103% (inactive).
On to `CCCn1c2cc(OCc3cn(-c4ccc(Br)cc4)nn3)ccc2c2ccnc(C)c21`, for which the growth is 50.8% (inactive).
In the case of `Cc1nccc2c3ccc(OCc4cn(-c5ccc(Br)cc5)nn4)cc3n(CC(C)C)c12`, the growth is 40.7% (inactive).
As to `O=C1Nc2ccccc2C12C=C(c1ccccc1)Nc1c2c(-c2ccccc2)nn1-c1ccccc1` (stereo not given), the growth was 46.6% (inactive).
For `CSc1nc(-c2ccco2)c2c(N)[nH]nc2n1`, the growth is 108% (inactive).
